Each structure is given as a SMILES string. The source made the active and inactive calls. How the source made its calls: active means hit-call score of the fitted dose curve at least 0.9, where 1 is the maximum; inactive means score below 0.9.

Common to all, as to conditions: mRNA level, 48 h; actives raise or lower the signal
Read-out in test [1]: Glutathione S-transferase M3 (GSTM3), GSTM3 (gene 2947)
Put plainly: LTEA_HepaRG_GSTM3: Life Technologies and Expression Analysis (LTEA) Assay for Glutathione S-transferase M3 (GSTM3) using HepaRG (AID 2283501). The procedure, abridged:
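Expression of GSTM3 is determined by qRT-PCR in human liver HepaRG cells treated 48 h with an 8-point half-log range from 100 uM in 0.5% DMSO.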

Read-out in test [2]: Heat shock 70 kDa protein 1 (HSPA1A), gene 3303
The experiment in a line: LTEA_HepaRG_HSPA1A: Life Technologies and Expression Analysis (LTEA) Assay for Heat shock 70 kDa protein 1 (HSPA1A) using HepaRG (AID 2283502). The procedure, abridged: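 HSPA1A induction in human HepaRG liver cells is measured after 48 h of chemical treatment (100 uM maximum, 0.5% DMSO vehicle). Expression comes from qRT-PCR normalized to endogenous controls.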

Read-out in test [3]: Hypoxia-inducible factor 1-alpha (Homo sapiens) (UniProt Q16665)
Put plainly: LTEA_HepaRG_HIF1A: Life Technologies and Expression Analysis (LTEA) Assay for Hypoxia-inducible factor 1 (HIF1A) Trancription factor using HepaRG (AID 2283503).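 Further: HIF1A transcript by TaqMan qRT-PCR normalized to ACTB GAPDH and POLR2A.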 An outline of the steps: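 HepaRG, 48 h exposure, 8-pt half-log series from 100 uM, 0.5% DMSO vehicle, duplicates. Readout: HIF1A transcript by qRT-PCR (Fluidigm array), housekeeping-normalised. Bidirectional curve fit vs DMSO baseline.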

Read-out in test [4]: 3-Hydroxy-3-Methylglutaryl-CoA Synthase 2 (HMGCS2), HMGCS2 (gene 3158)
Put plainly: LTEA_HepaRG_HMGCS2: Life Technologies and Expression Analysis (LTEA) Assay for 3-Hydroxy-3-Methylglutaryl-CoA Synthase 2 (HMGCS2) using HepaRG (AID 2283504). The procedure, abridged: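 This steatosis marker was read as HMGCS2 mRNA change in HepaRG cells treated 48 h with up to 100 uM chemical. Normalisation used housekeeping genes; activity in either direction was fitted relative to 0.5% DMSO vehicle.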

Read-out in the next test: HGF (gene 3082)
Put plainly: LTEA_HepaRG_HGF: Life Technologies and Expression Analysis (LTEA) Assay for Hepatocyte Growth Facto (HGF) using HepaRG (AID 2283505). The procedure, abridged: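 Using HepaRG monolayers kept in 0.5% DMSO, chemicals were tested in duplicate over eight half-log concentrations from 100 uM for 48 h. Endpoint: HGF mRNA change relative to DMSO, normalized to ACTB/GAPDH/POLR2A.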

Read-out in test [5]: Insulin Like Growth Factor 1 (IGF1), IGF1 (gene 3479)
The experiment in a line: LTEA_HepaRG_IGF1: Life Technologies and Expression Analysis (LTEA) Assay for Insulin Like Growth Factor 1 (IGF1) using HepaRG (AID 2283506). The procedure, abridged:
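Using human HepaRG liver cells, IGF1 transcript induction or suppression is measured 48 h after dosing across eight concentrations capped at 100 uM. Values derive from bidirectional concentration-response fitting with DMSO as baseline.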

Read-out in test [6]: Intercellular Adhesion Molecule 1 (ICAM1), ICAM1 (gene 3383)
Put plainly: LTEA_HepaRG_ICAM1: Life Technologies and Expression Analysis (LTEA) Assay for Intercellular Adhesion Molecule 1 (ICAM1) using HepaRG (AID 2283507). The procedure, abridged: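 Using the human liver line HepaRG, compounds are tested in duplicate over 48 h at concentrations up to 100 uM. Expression is determined by TaqMan qRT-PCR, normalized to endogenous controls, and analysed relative to 0.5% DMSO vehicle.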

Read-out in test [7]: Insulin-like growth factor-binding protein 1 (IGFBP1), IGFBP1 (gene 3484)
The experiment in a line: LTEA_HepaRG_IGFBP1: Life Technologies and Expression Analysis (LTEA) Assay for Insulin-like growth factor-binding protein 1 (IGFBP1) using HepaRG (AID 2283508). An outline of the steps:
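HepaRG, 48 h, 8 conc. (max 100 uM, half-log), duplicates, 0.5% DMSO. Readout: TaqMan qRT-PCR, ACTB/GAPDH/POLR2A normalisation. Fit: bidirectional vs DMSO.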

Read-out in test [8]: Interleukin 6 (IL6), IL6 (gene 3569)
Put plainly: LTEA_HepaRG_IL6: Life Technologies and Expression Analysis (LTEA) Assay for Interleukin 6 (IL6) using HepaRG (AID 2283509). An outline of the steps:
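HepaRG, ~100,000 cells/well, 48 h pre-culture; serum-free induction medium; cmpd 8-pt half-log from 100 uM, 0.5% DMSO, duplicate, 48 h. Lysis in RLT, TaqMan qRT-PCR; gain or loss vs DMSO.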

Read-out in test [9]: Interleukin 6 Receptor (IL6R), IL6R (gene 3570)
The experiment in a line: LTEA_HepaRG_IL6R: Life Technologies and Expression Analysis (LTEA) Assay for Interleukin 6 Receptor (IL6R) using HepaRG (AID 2283510). The procedure, abridged: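 Concentration-response in human liver HepaRG cells: eight concentrations from 100 uM downward by half-logs, 48 h exposure, 0.5% DMSO vehicle. IL6R mRNA change measured by qRT-PCR and fitted in both directions relative to vehicle.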

Read-out in test [10]: Potassium channel subfamily K member 1 (KCNK1), KCNK1 (gene 3775)
The experiment in a line: LTEA_HepaRG_KCNK1: Life Technologies and Expression Analysis (LTEA) Assay for Potassium channel subfamily K member 1 (KCNK1) using HepaRG (AID 2283511). An outline of the steps:
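Gain or loss of KCNK1 mRNA is the read-out, quantified by qRT-PCR against three housekeeping genes after 48 h chemical treatment of human HepaRG liver cells. Concentrations ran from 100 uM downward in half-log steps, vehicle 0.5% DMSO.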

Read-out in test [11]: Keratin 19 (KRT19), KRT19 (gene 3880)
The experiment in a line: LTEA_HepaRG_KRT19: Life Technologies and Expression Analysis (LTEA) Assay for Keratin 19 (KRT19) using HepaRG (AID 2283512). The procedure, abridged: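 Readout is qRT-PCR of KRT19 mRNA, normalized to ACTB, GAPDH and POLR2A, from HepaRG cells treated 48 h with eight-point half-log dilutions topping at 100 uM. Activity in either direction is scored relative to 0.5% DMSO vehicle.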

Read-out in test [12]: JUN Transcription Factor, JUN (gene 3725)
Put plainly: LTEA_HepaRG_JUN: Life Technologies and Expression Analysis (LTEA) Assay for JUN Transcription Factor using HepaRG (AID 2283513). The procedure, abridged:
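Human HepaRG liver cells receive test chemicals in 0.5% DMSO for 48 h across an eight-point range topping at 100 uM. Expression changes in JUN are scored in both directions against the DMSO vehicle.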

Read-out in test [13]: Lipase C (LIPC), LIPC (gene 3990)
Put plainly: LTEA_HepaRG_LIPC: Life Technologies and Expression Analysis (LTEA) Assay for Lipase C (LIPC) using HepaRG (AID 2283514). An outline of the steps: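 Read-out is LIPC transcript level by TaqMan qRT-PCR, normalized to three housekeeping genes, after 48 h chemical treatment of human HepaRG liver cells. Curves span eight concentrations topping at 100 uM; activity in either direction scored relative to 0.5% DMSO.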

Read-out in test [14]: Lipoprotein lipase (LPL), LPL (gene 4023)
The experiment in a line: LTEA_HepaRG_LPL: Life Technologies and Expression Analysis (LTEA) Assay for Lipoprotein lipase (LPL) using HepaRG (AID 2283515). An outline of the steps: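 Read-out is LPL transcript level by qRT-PCR, normalized to three housekeeping genes and fitted bidirectionally against the DMSO control. Human HepaRG cells received chemicals for 48 h at up to 100 uM.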

Read-out in test [15]: MicroRNA 122 (MIR122), gene 406906
The experiment in a line: LTEA_HepaRG_MIR122: Life Technologies and Expression Analysis (LTEA) Assay for MicroRNA 122 (MIR122) using HepaRG (AID 2283516). Further: the transcript read is the microRNA miR-122. An outline of the steps:
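HepaRG, 48 h exposure, 8-pt half-log from 100 uM, 0.5% DMSO; TaqMan qRT-PCR; bidirectional fit vs DMSO.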

Read-out in test [16]: matrix metalloproteinase-10 (MMP10), MMP10 (gene 4319)
The experiment in a line: LTEA_HepaRG_MMP10: Life Technologies and Expression Analysis (LTEA) Assay for matrix metalloproteinase-10 (MMP10) using HepaRG (AID 2283517). The procedure, abridged:
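Gain or loss of MMP10 mRNA is fitted relative to the 0.5% DMSO vehicle. The human hepatic line HepaRG receives a 48-hour serum-free exposure, in duplicate, with a maximum concentration of 100 uM.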

Read-out in a further test: MYC, MYC (gene 4609)
Put plainly: LTEA_HepaRG_MYC: Life Technologies and Expression Analysis (LTEA) Assay for MYC using HepaRG (AID 2283518). The procedure, abridged:
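Expression changes were scored by TaqMan qRT-PCR with ACTB, GAPDH and POLR2A normalization. Cultures in serum-free induction medium received duplicate 8-point concentration series, highest 100 uM, for 48 h; DMSO (0.5%) served as baseline.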

Read-out in test [17]: matrix metalloproteinase-3 (MMP3), MMP3 (gene 4314)
The experiment in a line: LTEA_HepaRG_MMP3: Life Technologies and Expression Analysis (LTEA) Assay for matrix metalloproteinase-3 (MMP3) using HepaRG (AID 2283519). An outline of the steps:
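HepaRG, human; 48 h dosing, 8 conc. (max 100 uM, half-log), duplicate, 0.5% DMSO. Readout: MMP3 transcript by Fluidigm TaqMan qRT-PCR, ACTB/GAPDH/POLR2A-normalised. Gain or loss fitted vs DMSO.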

Read-out in test [18]: Paternally Expressed 10 (PEG10), PEG10 (gene 23089)
The experiment in a line: LTEA_HepaRG_PEG10: Life Technologies and Expression Analysis (LTEA) Assay for Paternally Expressed 10 (PEG10) using HepaRG (AID 2283520).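 On AC50: differentiated HepaRG human liver cells in serum-free induction medium with 0.5% DMSO; PEG10 transcript by qRT-PCR normalised to ACTB GAPDH and POLR2A.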 The procedure, abridged:
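Chemicals tested on HepaRG cells for 48 h, highest concentration 100 uM. PEG10 expression assessed by qRT-PCR relative to DMSO control.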

Sequence of Hypoxia-inducible factor 1-alpha (Homo sapiens) (Q16665 whole entry, looked up): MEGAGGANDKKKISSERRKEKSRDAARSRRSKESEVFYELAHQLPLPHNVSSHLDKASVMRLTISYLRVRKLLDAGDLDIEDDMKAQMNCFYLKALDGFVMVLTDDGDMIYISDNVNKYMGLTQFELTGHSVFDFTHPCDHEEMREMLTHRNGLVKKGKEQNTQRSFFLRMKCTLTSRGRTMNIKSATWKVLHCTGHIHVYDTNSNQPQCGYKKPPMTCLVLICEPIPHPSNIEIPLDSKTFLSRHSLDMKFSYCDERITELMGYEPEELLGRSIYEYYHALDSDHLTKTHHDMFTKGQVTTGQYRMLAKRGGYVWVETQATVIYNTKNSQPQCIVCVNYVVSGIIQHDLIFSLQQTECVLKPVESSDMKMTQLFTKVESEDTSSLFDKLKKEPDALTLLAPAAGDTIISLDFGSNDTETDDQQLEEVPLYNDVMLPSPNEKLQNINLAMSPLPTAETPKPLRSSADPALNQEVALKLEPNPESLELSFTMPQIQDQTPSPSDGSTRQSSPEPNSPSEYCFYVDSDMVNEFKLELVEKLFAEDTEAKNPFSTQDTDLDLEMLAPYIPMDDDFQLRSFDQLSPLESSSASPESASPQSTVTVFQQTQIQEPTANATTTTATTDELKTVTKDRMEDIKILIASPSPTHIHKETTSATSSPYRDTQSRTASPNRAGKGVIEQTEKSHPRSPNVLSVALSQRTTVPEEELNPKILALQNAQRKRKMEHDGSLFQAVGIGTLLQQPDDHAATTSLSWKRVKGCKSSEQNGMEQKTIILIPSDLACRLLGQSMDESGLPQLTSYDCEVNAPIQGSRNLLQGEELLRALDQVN

Turning to `O=C(O)c1nc(Cl)ccc1Cl`, the call (in test [1]; in test [2]; in test [3]; in test [4]; with HGF (gene 3082); in test [5]) was inactive. The result in [6], in test [7], in [8], in test [9], in test [10] and in [11] was inactive. Also, the outcome in test [12] was “inactive”; in test [13] it was “inactive”; in test [14] it was “inactive”; in test [15], “inactive”; in [16], “inactive”; with MYC, MYC (gene 4609), “inactive”. Also, the call in [17] and in test [18] was inactive.
For the molecule `CC(Oc1ccc(Cl)cc1Cl)C(=O)O` (stereo not drawn), the molecule was called inactive (in [1]; in test [2]; in test [3]; in test [4]; with HGF (gene 3082); in test [5]). Also, the molecule was called inactive in [6], in test [7], in test [8], in test [9], in test [10] and in test [11]. Further, the outcome in test [12] is “inactive”; in [13], “inactive”; in [14], “inactive”; in test [15] it was “inactive”; in test [16] it was “inactive”; with MYC, MYC (gene 4609) it was “inactive”. For the same molecule, the result in test [17] and in test [18] was inactive.
Usually AC50 stands for the concentration at which the activity in the assay is half-maximal. As for `CC(C)(C)c1ccc(CSc2cnn(C(C)(C)C)c(=O)c2Cl)cc1`, the molecule was called inactive (in test [2]; in [3]; with HGF (gene 3082); in test [9]; in test [10]; in [12]). Further, the outcome in test [17] was inactive. In addition, the AC50 in [4] is 2380 nM (active); in test [5], 1880 nM (active); in test [6] it was 2690 nM (active); in test [7], 3430 nM (active); in test [8], 2840 nM (active); in test [11], 1580 nM (active). In addition, the AC50 in [13] is 2820 nM (active); in test [14], 2250 nM (active); in test [15] it was 22800 nM (active); in [16] it was 18100 nM (active); with MYC, MYC (gene 4609), 2840 nM (active); in test [18] it was 1010 nM (active).
With `CCCCOC(=O)c1ccccc1C(=O)OCCCC`, the molecule was called inactive (in test [2]; in test [3]; in test [4]; with HGF (gene 3082); in test [5]; in test [6]). Further, the result in test [7], in [8], in test [9], in test [10], in [11] and in test [12] was inactive. For the same molecule, the outcome in test [13] was “inactive”; in test [14], “inactive”; in [15], “inactive”; in test [16], “inactive”; with MYC, MYC (gene 4609) it was “inactive”; in test [17], “inactive”. For the same molecule, the molecule was classed as inactive in test [18].
Turning to `COP(N)(=O)SC` (stereo not drawn), the outcome (in [1]; in [2]; in test [3]; in test [4]; with HGF (gene 3082); in test [5]) was inactive. The molecule was classed as inactive in test [6], in [7], in test [8], in [9], in test [10] and in test [11]. Also, the outcome is “inactive” in [12]; “inactive” in test [13]; “inactive” in test [14]; “inactive” in [15]; “inactive” in test [16]; “inactive” with MYC, MYC (gene 4609). For the same molecule, the call in [17] and in test [18] was inactive.

These data come from PubChem BioAssay (EPA / NIEHS).
